From PubChem BioAssay (NCI) come the findings set out here.

Some test systems named below: HT29 colon; SNB-75 CNS; SNB-19 CNS; U251 CNS; PC-3 prostate; SK-MEL-5 melanoma; UACC-62 melanoma; LOX IMVI melanoma; SK-MEL-28 melanoma; EKVX NSCLC; SN12C renal; UO-31 renal; TK-10 renal; ACHN renal; CAKI-1 renal; A498 renal; CCRF-CEM leukemia; MOLT-4 leukemia; SK-MEL-2 melanoma; HCT-15 colon.
Holding throughout (test): NCI-60 one-dose screen, 48 h (100 = growth as untreated, 0 = no growth, -100 = all killed)
What all share (details): 10 µM unless noted

This is part of a sample that, as a whole, favours compounds with a hit. Of some 83,000 tested, about 20% had one in any assay.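 Note: values are percent growth. 100 is the growth of untreated cells, values between 100 and 0 indicate rising inhibition; between -100 and 0 indicates cell death.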 A number with no mark means an inactive call. Calls of active or inactive are those of the source. Rule for the calls: active = growth percent below 10; inactive = the rest.

Consider `NC(=S)N/N=C1\c2ccccc2-c2c(F)c(F)c(F)c(F)c21`, for which the growth with HT29 colon was 52.8%; in the assay on SNB-75 CNS, 95.7%; in the assay on SNB-19 CNS it was 89%; in the assay with U251 CNS it was 63.9%; in the assay on PC-3 prostate it was 80.3%; with SK-MEL-5 melanoma, 102%. Moreover, the growth with UACC-62 melanoma is 93.4%; with LOX IMVI melanoma it was 86.6%; with SK-MEL-28 melanoma, 113%; with EKVX NSCLC it was 87.3%; in the assay on SN12C renal it was 70.6%; with UO-31 renal, 68.9%. Also, the growth is 116% in the assay on TK-10 renal; 65.7% in the assay on ACHN renal; 78.3% with CAKI-1 renal; 105% in the assay on A498 renal; -28.1% (active) in the assay on CCRF-CEM leukemia; -18% (active) with MOLT-4 leukemia.
In the case of `O=C(N/N=C/c1ccc(OC(F)F)c(OC2CCCC2)c1)c1cnn2c1NC(c1ccccc1)C2` (stereo unspecified), the growth is 81.7% in the assay on HT29 colon; 57.6% in the assay with SNB-75 CNS; 79.9% in the assay with SNB-19 CNS; 82.1% in the assay with U251 CNS; 61.7% in the assay with PC-3 prostate; 70.9% with SK-MEL-5 melanoma. In addition, the growth in the assay on UACC-62 melanoma is 71.2%; in the assay with LOX IMVI melanoma it was 68.1%; with SK-MEL-28 melanoma it was 88.7%; with SK-MEL-2 melanoma, 90.7%; in the assay on EKVX NSCLC it was 91.5%; with SN12C renal, 87.1%. For the same molecule, the growth in the assay with UO-31 renal was 65.1%; in the assay on TK-10 renal, 91.9%; in the assay with ACHN renal, 82.3%; with CAKI-1 renal, 62.6%; in the assay with CCRF-CEM leukemia, 78.7%; in the assay on MOLT-4 leukemia it was 54.7%.
Turning to `O=C(NC1CC1)c1cc2n(n1)CC(c1ccccc1)N2` (stereo unspecified), the growth in the assay on HT29 colon was 107%; in the assay on SNB-75 CNS, 91.2%; in the assay on SNB-19 CNS, 100%; with U251 CNS it was 102%; in the assay on PC-3 prostate, 98.8%; with SK-MEL-5 melanoma, 99.4%. Besides, the growth in the assay with UACC-62 melanoma was 88.4%; with LOX IMVI melanoma, 98.3%; in the assay with SK-MEL-28 melanoma, 107%; in the assay with SK-MEL-2 melanoma it was 99.9%; in the assay on EKVX NSCLC, 83.7%; in the assay on SN12C renal, 102%. In addition, the growth in the assay with UO-31 renal is 95.8%; in the assay with TK-10 renal, 102%; with ACHN renal it was 106%; in the assay with CAKI-1 renal, 91.4%; in the assay with CCRF-CEM leukemia it was 108%; with MOLT-4 leukemia, 109%.
Turning to `Cl.Fc1c[c-]c(-c2ccccn2)c(F)c1.[Pt].c1ccc([PH+](CC[PH+](c2ccccc2)c2ccccc2)c2ccccc2)cc1`, the growth in the assay with HT29 colon is -73.5% (active); in the assay with SNB-75 CNS, -94.2% (active); in the assay on SNB-19 CNS, -76.4% (active); in the assay with U251 CNS it was -62.2% (active); in the assay on PC-3 prostate it was -70.1% (active); in the assay with SK-MEL-5 melanoma, -99.3% (active). Further, the growth with UACC-62 melanoma was -81% (active); in the assay with LOX IMVI melanoma it was -82.4% (active); in the assay on SK-MEL-28 melanoma, -94.1% (active); in the assay with SK-MEL-2 melanoma it was -76.8% (active); in the assay with EKVX NSCLC, -99.2% (active); with SN12C renal it was -75.8% (active). The growth is -92.4% (active) in the assay on UO-31 renal; -83.7% (active) in the assay on TK-10 renal; -97.9% (active) in the assay with ACHN renal; -83.5% (active) in the assay on CAKI-1 renal; -43% (active) in the assay on CCRF-CEM leukemia; -26.8% (active) with MOLT-4 leukemia.
Regarding `COc1cccc(OC(=O)c2ccccc2)c1OC(=O)c1ccccc1`, the growth with HT29 colon was 85.3%; in the assay on SNB-75 CNS, 55.3%; in the assay with SNB-19 CNS, 73.5%; in the assay on SK-MEL-5 melanoma, 56.9%; in the assay on UACC-62 melanoma it was 66%; with LOX IMVI melanoma it was 63%. The growth with SK-MEL-28 melanoma was 84.7%; in the assay with SK-MEL-2 melanoma it was 57.6%; in the assay on EKVX NSCLC, 95.4%; in the assay on SN12C renal, 76.7%; with TK-10 renal, 87.7%; in the assay with ACHN renal, 98.3%. In addition, the growth with CAKI-1 renal is 75.2%; in the assay with A498 renal, 88.9%; in the assay with CCRF-CEM leukemia, 87.6%; in the assay with MOLT-4 leukemia, 79.5%.
Turning to `CC1(C)N=C(N)N=C(N)N1c1cccc(/C=C/C=C/c2cccc([N+](=O)[O-])c2)c1`, the growth was 11.5% in the assay with HT29 colon; 58.3% in the assay on SNB-75 CNS; 51.6% with SNB-19 CNS; 68.3% in the assay on SK-MEL-5 melanoma; 47.3% in the assay on UACC-62 melanoma; 33.7% in the assay on LOX IMVI melanoma. The growth with SK-MEL-28 melanoma is 65.6%; in the assay with SK-MEL-2 melanoma, 67.2%; in the assay on SN12C renal, 83.6%; with UO-31 renal it was 81.5%; with TK-10 renal, 50.9%; with ACHN renal, 95.6%. Moreover, the growth was 96.9% with CAKI-1 renal, 65.2% with A498 renal, 35% in the assay with CCRF-CEM leukemia and 45.5% in the assay with MOLT-4 leukemia.
For the molecule `COC(=O)[C@@H]1CCCN1C(=O)[C@@H]1CCCN1C(=O)[C@@H](Cc1c[nH]c2ccccc12)NC(=S)Nc1cc(C(F)(F)F)cc(C(F)(F)F)c1`, the growth was 51.1% with HT29 colon; 32.7% with SNB-75 CNS; 69.3% with SNB-19 CNS; 43.4% in the assay on PC-3 prostate; 58.1% in the assay on UACC-62 melanoma; 23.3% in the assay with LOX IMVI melanoma. The growth in the assay with SK-MEL-28 melanoma is 33.7%; with SK-MEL-2 melanoma it was 39.9%; in the assay on SN12C renal, 65.7%; in the assay on UO-31 renal it was 41.4%; with TK-10 renal, 83.5%; in the assay with ACHN renal it was 61.9%. In addition, the growth is 56.9% in the assay on CAKI-1 renal, 99.6% in the assay on A498 renal, 19.9% in the assay on CCRF-CEM leukemia and 22.3% in the assay on MOLT-4 leukemia.
For `CCN1CCN(C(=S)SCC(=O)Nc2nc3ccc(OC)cc3s2)CC1`, the growth in the assay with HT29 colon was 102%; in the assay with SNB-75 CNS, 94%; in the assay on SNB-19 CNS, 93.1%; in the assay on U251 CNS, 102%; in the assay on PC-3 prostate it was 82.9%; with SK-MEL-5 melanoma, 94.6%. The growth was 91.3% in the assay on LOX IMVI melanoma; 106% in the assay on SK-MEL-28 melanoma; 101% with EKVX NSCLC; 97.6% in the assay with SN12C renal; 79% in the assay on UO-31 renal; 111% with TK-10 renal. In addition, the growth in the assay on ACHN renal is 110%; with CAKI-1 renal it was 81.8%; with A498 renal it was 105%; in the assay with MOLT-4 leukemia it was 97.2%.
In the case of `CCOc1ccc(/C=N\N2CCCCCC2)cc1OCC`, the growth in the assay with HT29 colon was 100%; with SNB-75 CNS, 85.2%; in the assay with SNB-19 CNS it was 96.2%; in the assay with U251 CNS, 86%; in the assay on SK-MEL-5 melanoma it was 83.1%; in the assay on UACC-62 melanoma it was 75.1%. The growth in the assay on SK-MEL-28 melanoma is 95.5%; in the assay on SK-MEL-2 melanoma, 103%; in the assay with EKVX NSCLC, 76.8%; in the assay with SN12C renal, 82.7%; in the assay with TK-10 renal, 97.7%; in the assay with ACHN renal, 88.7%. For the same molecule, the growth with CAKI-1 renal was 90.8%; in the assay with CCRF-CEM leukemia, 102%; in the assay on MOLT-4 leukemia, 106%.
As to `O=C(O)c1ccccc1Oc1cc(-c2ccco2)nc(OCCBr)n1`, the growth was 104% with HCT-15 colon; 99.7% with SNB-75 CNS; 98.3% with U251 CNS; 110% in the assay with SK-MEL-5 melanoma; 94.9% in the assay with UACC-62 melanoma; 107% with LOX IMVI melanoma. For the same molecule, the growth in the assay with SK-MEL-28 melanoma was 119%; in the assay with SK-MEL-2 melanoma, 111%; in the assay with EKVX NSCLC it was 94.5%; with SN12C renal, 94.7%; in the assay on UO-31 renal it was 86.6%; in the assay on TK-10 renal, 103%. Further, the growth is 90.7% in the assay with CAKI-1 renal, 99.3% in the assay on A498 renal and 98.5% in the assay with MOLT-4 leukemia.
